Assay results published in the supplement of paper PMC8728848.
The sample as a whole holds a higher share of the strongest signals than the screen did.

Legend:
Assay in all cases: glycan array binding signal (z-score within array); higher = stronger binding
Conditions in all cases: glycan notation: IUPAC condensed, linker removed; mutation: K348A
Fuc(a1-2)Gal(b1-4)GlcNAc = target: Fuc(a1-2)Gal(b1-4)GlcNAc
Method in brief: (§1)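 Negative Z-scores can be read as non-binding. The Z-score is calculated within each array and then averaged across arrays of one protein sequence at different concentrations or buffers and across linkers. Arrays, 3228 in all, were curated from the Consortium for Functional Glycomics database and kept only where the protein sequence was available.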

[1] = target: Fuc(a1-2)Gal(b1-4)[Fuc(a1-3)]GlcNAc(b1-3)Gal(b1-4)[Fuc(a1-3)]GlcNAc(b1-3)Gal(b1-4)[Fuc(a1-3)]GlcNAc
Method in brief: as §1

[2] = target: Fuc(a1-2)[Gal(a1-3)]Gal(b1-4)[Fuc(a1-3)]GlcNAc
Method in brief: as §1

[3] = target: Fuc(a1-2)[GalNAc(a1-4)]Gal(b1-4)GlcNAc
Method in brief: as §1

Fuc(a1-3)GlcNAc = target: Fuc(a1-3)GlcNAc
Method in brief: as §1

[4] = target: Fuc(a1-3)[Gal(b1-4)]GlcNAc(b1-2)Man(a1-3)[Fuc(a1-3)[Gal(b1-4)]GlcNAc(b1-2)Man(a1-6)]Man(b1-4)GlcNAc(b1-4)GlcNAc
Method in brief: as §1

[5] = target: Fuc(a1-3)[Gal(b1-4)]GlcNAc(b1-4)Gal(b1-4)[Fuc(a1-3)]GlcNAc
Method in brief: as §1

[6] = target: Fuc(a1-3)[Gal(b1-4)]GlcNAc6S
Method in brief: as §1

[7] = target: Gal(b1-3)[Neu5Ac(b2-6)]GalNAc
Method in brief: as §1

[8] = target: Gal(b1-4)GalNAc(a1-3)[Fuc(a1-2)]Gal(b1-4)GlcNAc
Method in brief: as §1

[9] = target: Gal(b1-4)GlcNAc(b1-3)[Gal(b1-4)GlcNAc(b1-6)]Gal(b1-4)GlcNAc
Method in brief: as §1

[10] = target: Gal(b1-4)GlcNAc(b1-6)GalNAc
Method in brief: as §1

GalNAc(b1-4)GlcNAc = target: GalNAc(b1-4)GlcNAc
Method in brief: as §1

Glc(a1-4)Glc = target: Glc(a1-4)Glc
Method in brief: as §1

Glc(b1-4)Glc = target: Glc(b1-4)Glc
Method in brief: as §1

[11] = target: GlcNAc(b1-3)[GlcNAc(b1-6)]Gal(b1-4)GlcNAc
Method in brief: as §1

[12] = target: Man(a1-2)Man(a1-2)Man(a1-6)[Man(a1-3)]Man
Method in brief: as §1

[13] = target: Man(a1-2)Man(a1-3)[Man(a1-2)Man(a1-6)]Man
Method in brief: as §1

[14] = target: Man(a1-2)Man(a1-3)[Man(a1-2)Man(a1-6)]Man(a1-6)[Man(a1-2)Man(a1-2)Man(a1-3)]Man
Method in brief: as §1

[15] = target: Man(a1-3)[Man(a1-6)]Man(a1-6)[Man(a1-2)Man(a1-3)]Man(b1-4)GlcNAc(b1-4)GlcNAc
Method in brief: as §1

[16] = target: Man(a1-3)[Man(a1-6)]Man(a1-6)[Man(a1-3)]Man
Method in brief: as §1

[17] = target: Neu5Ac(a2-3)Gal(b1-3)GalNAc(b1-4)[Neu5Ac(a2-3)]Gal(b1-4)Glc
Method in brief: as §1

[18] = target: Neu5Ac(a2-3)Gal(b1-3)[Fuc(a1-4)]GlcNAc(b1-3)Gal(b1-4)[Fuc(a1-3)]GlcNAc
Method in brief: as §1

[19] = target: Neu5Ac(a2-3)Gal(b1-4)[Fuc(a1-3)]GlcNAc(b1-3)Gal
Method in brief: as §1

[20] = target: Neu5Ac(a2-3)Gal(b1-4)[Fuc(a1-3)]GlcNAc(b1-6)[Gal(b1-3)]GalNAc
Method in brief: as §1

Neu5Ac(a2-6)Gal(b1-4)Glc = target: Neu5Ac(a2-6)Gal(b1-4)Glc
Method in brief: as §1

[21] = target: Neu5Gc(a2-3)Gal(b1-3)[Fuc(a1-4)]GlcNAc
Method in brief: as §1

B1: Surfactant Protein D (Human); Neck + Carbohydrate Recognition Domain (NCRD) (Homo sapiens) (protein)
chain: MLLFLLSALVLLTQPLGYLEAEMKTYSHRTMPSACTLVMCSSVESGLPGRDRDGREGPRGEKGDPGLPGAAGQAGMPGQAGPVGPKGDNGSVGEPGPKGDTGPSGPPGPPGVPGPAGREGALGKQGNIGPQGKPGPKGEAGPKGEVGAPGMQGSAGARGLAGPKGERGVPGERGVPGNTGAAGSAGAMGPQGSPGARGPPGLKGDKGIPGDKGAKGESGLPDVASLRQQVEALQGQVQHLQAAFSQYKKVELFPNGQSVGEKIFKTAQFVKPFTEAQLLCTQAGGQLASPRSAAENAALQQLVVAKNEAAFLSMTDSKTEGKFTYPTGESLVYSNWAPGEPNDDGGSEDCVEIFTNGKWNDRACGEARLVVCEF
With B1 as the binder, how does the “glycan array binding signal (z-score)” value (Fuc(a1-2)Gal(b1-4)GlcNAc) read?
The value was -0.173.

And the “glycan array binding signal (z-score)” value [1]?
Its value is -0.151.

And the “glycan array binding signal (z-score)” value [2]?
The value was -0.148.

What about the “glycan array binding signal (z-score)” value [3] of the same binder?
Its value is -0.151.

And the “glycan array binding signal (z-score)” value (Fuc(a1-3)GlcNAc)?
Its value is -0.116.

What about the “glycan array binding signal (z-score)” value [4] of the same binder?
Its value is -0.176.

And the “glycan array binding signal (z-score)” value [5]?
Its value is -0.134.

What about the “glycan array binding signal (z-score)” value [6] of the same binder?
Its value is -0.17.

And the “glycan array binding signal (z-score)” value [7]?
The value was -0.09.

What about the “glycan array binding signal (z-score)” value [8] of the same binder?
Its value is -0.175.

What about the “glycan array binding signal (z-score)” value [9] of the same binder?
The value was -0.175.

What about the “glycan array binding signal (z-score)” value [10] of the same binder?
Its value is -0.173.

What about the “glycan array binding signal (z-score)” value (GalNAc(b1-4)GlcNAc) of the same binder?
Its value is -0.165.

And the “glycan array binding signal (z-score)” value (Glc(a1-4)Glc)?
Its value is -0.171.

And the “glycan array binding signal (z-score)” value (Glc(b1-4)Glc)?
Its value is -0.16.

What about the “glycan array binding signal (z-score)” value [11] of the same binder?
The value was -0.177.

And the “glycan array binding signal (z-score)” value [12]?
The value was 8.57.

What about the “glycan array binding signal (z-score)” value [13] of the same binder?
Its value is 7.38.

And the “glycan array binding signal (z-score)” value [14]?
The value was 8.69.

What about the “glycan array binding signal (z-score)” value [15] of the same binder?
Its value is 6.04.

What about the “glycan array binding signal (z-score)” value [16] of the same binder?
Its value is 6.52.

And the “glycan array binding signal (z-score)” value [17]?
Its value is -0.156.

What about the “glycan array binding signal (z-score)” value [18] of the same binder?
The value was 0.451.

What about the “glycan array binding signal (z-score)” value [19] of the same binder?
Its value is -0.173.

What about the “glycan array binding signal (z-score)” value [20] of the same binder?
The value was -0.015.

And the “glycan array binding signal (z-score)” value (Neu5Ac(a2-6)Gal(b1-4)Glc)?
Its value is -0.17.

And the “glycan array binding signal (z-score)” value [21]?
The value was -0.149.
